Measured values from PMC11062922 (Nature Chemical Biology, 2023).
Like-named read-outs stand apart in the source and are kept apart here.

Tests used:
Design in all cases: species or system human, MV4-11 + K-562 + COLO205 + SK-N-BE2 + OVCAR-8
MDN1 = conditions: read-out: apparent Kd, n = 1
RAB14 = conditions: read-out: apparent Kd, n = 1
BMPR2 = conditions: read-out: apparent Kd, compound concentrations: 100 nM and 1000 nM (sheet 'Samples'), n = 1
NME2;NME2P1 = conditions: read-out: apparent Kd, n = 1
SMC4 = conditions: read-out: apparent Kd, n = 1
WEE1 = conditions: read-out: apparent Kd, n = 1
PKN1 = conditions: read-out: apparent Kd, n = 1
PRKCD = conditions: read-out: apparent Kd, compound concentrations: 100 nM and 1000 nM (sheet 'Samples'), n = 1
ATR = conditions: read-out: apparent Kd, n = 1
MCM5 = conditions: read-out: apparent Kd; compound concentrations:100 nM and 1000 nM (sheet 'Samples'); n = 1
MET = conditions: read-out: apparent Kd, n = 1
TP53RK = conditions: read-out: apparent Kd, n = 1
AKT3 = conditions: read-out: apparent Kd, n = 1
ACLY = conditions: read-out: apparent Kd, compound concentrations: 100 nM and 1000 nM (sheet 'Samples'), n = 1
CDK9 = conditions: read-out: apparent Kd; compound concentrations:100 nM and 1000 nM (sheet 'Samples'); n = 1
ADK = conditions: read-out: apparent Kd, n = 1
PRKD1 = conditions: read-out: apparent Kd, n = 1
PLK1 = conditions: read-out: apparent Kd, n = 1
CAMK2B = conditions: read-out: apparent Kd, n = 1
TTK = conditions: read-out: apparent Kd, compound concentrations: 100 nM and 1000 nM (sheet 'Samples'), n = 1
[1] = compound concentrations:100 nM and 1000 nM (sheet 'Samples')

COc1ccc(Nc2nccc(N3CCC(NC(=O)Nc4ccc5c(c4)OCO5)C3)n2)cc1 (stereo not shown) [GSK1379745A]
potency estimated from few doses (MDN1; compound concentrations: 100 nM and 1000 nM (sheet 'Samples'), CATDS: 4.1972847016179399E-2): 1360 nM | potency estimated from few doses (RAB14; compound concentrations: 100 nM and 1000 nM (sheet 'Samples'), CATDS: 3.8007636055388601E-2): 1680 nM

COc1cc(Nc2ccnc3cc(-c4ccncc4)ccc23)cc(OC)c1OC.Cl [GW494610A]
potency estimated from few doses (BMPR2; CATDS: 2.09550401545208E-2): 2200 nM

Nc1nc(-c2ccc3c(N)n[nH]c3c2)cc(N2CCCCC2)n1 [GSK2228768A]
potency estimated from few doses (NME2;NME2P1; [1]): 1380 nM | potency estimated from few doses (SMC4; [1]): 2040 nM

CCN(CC)CCOc1ccc(Nc2ncc3cc(-c4c(Cl)cccc4Cl)c(=O)n(C)c3n2)cc1 [SB-601273]
potency estimated from few doses (WEE1; [1]): 171 nM

O=C1N=C(NCc2cccs2)SC1Cc1ccc2ncccc2c1 (stereo not shown) [RO4629078-000]
potency estimated from few doses (PKN1; compound concentrations: 100 nM and 1000 nM (sheet 'Samples'), CATDS: 8.6120949637054304E-3): 1010 nM | potency estimated from few doses (PRKCD; CATDS: 8.2287657459755997E-3): 1170 nM

CCn1cc(-c2ccnc3[nH]c(-c4cccc(CN(C)C)c4)cc23)c(-c2ccc(NC(=O)N(C)C)cc2)n1 [GSK1070916]
potency estimated from few doses (MDN1; [1]): 2000 nM

Cc1cccc(-c2cc(-c3c[nH]nc3-c3ccccn3)ccn2)c1 [GW679395X]
potency estimated from few doses (ATR; [1]): 784 nM | potency estimated from few doses (MCM5): 2220 nM

CS(=O)(=O)Cc1ccc(Nc2nccc(-c3c(-c4cccc(NC(=O)C5CCCCC5)c4)nn4ncccc34)n2)cc1 [GSK350559A]
potency estimated from few doses (MET; [1]): 1780 nM

CCc1nc(-c2cccc(N(C)S(=O)(=O)c3ccccc3)c2)c(-c2ccnc(Nc3ccc(N4CCN(C(C)=O)CC4)nc3)n2)s1 [GSK1645895A]
potency estimated from few doses (TP53RK; compound concentrations: 100 nM and 1000 nM (sheet 'Samples'), CATDS: 0.13765543946778): 1940 nM

Cn1cc(C2=C(c3cn(CCCO)c4ccccc34)C(=O)NC2=O)c2ccccc21 [RO0317377-000]
potency estimated from few doses (PRKCD; CATDS: 9.7795114941797295E-2): 2020 nM

Cl.Cl.Cl.c1ccc(Oc2ccc(Nc3ccnc4cc(-c5ccc(CN6CCNCC6)o5)ccc34)cc2)nc1.c1ccc(Oc2ccc(Nc3ccnc4cc(-c5ccc(CN6CCNCC6)o5)ccc34)cc2)nc1 [GW567142A]
potency estimated from few doses (AKT3; compound concentrations: 100 nM and 1000 nM (sheet 'Samples'), CATDS: 1.96345458497789E-2): 1220 nM

CNC(=O)c1ccccc1Nc1nc(Nc2cccc(CS(C)(=O)=O)c2)ncc1C.O=CO [GSK1520489A]
potency estimated from few doses (BMPR2; CATDS: 1.16298732818768E-2): 672 nM | potency estimated from few doses (MET; compound concentrations: 100 nM and 1000 nM (sheet 'Samples'), CATDS: 7.7828561887260297E-2): 12.2 nM | potency estimated from few doses (WEE1; compound concentrations: 100 nM and 1000 nM (sheet 'Samples'), CATDS: 2.0722471674581099E-2): 127 nM

CN1CCN(Cc2ccc(NC(=O)Nc3ccc(N(C)c4ccnc(Nc5ccc(CS(C)(=O)=O)cc5)n4)cc3)cc2)CC1.Cl [GW827654A]
potency estimated from few doses (MET; compound concentrations: 100 nM and 1000 nM (sheet 'Samples'), CATDS: 3.7030406739302302E-2): 1380 nM

CC(=O)N1CCN(c2ccc(Nc3nccc(-c4sc(C(C)C)nc4-c4cccc(NS(=O)(=O)c5cccc(Cl)c5)c4)n3)cn2)CC1 [GSK1660437A]
potency estimated from few doses (ACLY; CATDS: 3.7699367281675798E-2): 1770 nM

CS(=O)(=O)c1ccc(-c2cnc(N)c(C(=O)Nc3ccccc3)n2)cc1 [VE-821]
potency estimated from few doses (ATR; compound concentrations: 100 nM and 1000 nM (sheet 'Samples'), CATDS: 0.19985195991101001): 648 nM

N#Cc1cccc(Nc2nccc(-c3cnn4ncccc34)n2)c1 [GW778894X]
potency estimated from few doses (CDK9): 3.72 nM

Nc1nc(N)c2nc(-c3ccccc3)[nH]c2n1 [SKF-12778]
potency estimated from few doses (ATR; [1]): 520 nM | potency estimated from few doses (MCM5): 2160 nM | potency estimated from few doses (RAB14; [1]): 1300 nM

CC(=O)c1c(-c2ccncc2)[nH]c(-c2ccncc2)c1C [GW493036X]
potency estimated from few doses (ADK; [1]): 1760 nM | potency estimated from few doses (CDK9): 154 nM

COc1cc2ncn(-c3cc(OCc4cccs4)c(C(N)=O)s3)c2cc1OC [GSK312948A]
potency estimated from few doses (ADK; [1]): 863 nM

Cn1cc(-c2cnc(N)c3c(-c4ccc5c(c4)CCN5C(=O)Cc4ccccc4)csc23)cn1 [GSK2593074A]
potency estimated from few doses (MCM5): 1530 nM

CC(C)c1nc(-c2ccc(F)c(NS(=O)(=O)c3c(F)cccc3F)c2)c(-c2ccnc(Nc3ccc(N4CCOCC4)nc3)n2)s1 [GSK1804250A]
potency estimated from few doses (PRKD1; [1]): 1140 nM

COc1cc2ncn(-c3cc(OCc4ccncc4)c(C(N)=O)s3)c2cc1OC [GSK336313A]
potency estimated from few doses (PLK1; [1]): 686 nM

COc1cccc(C2=C(c3cn(C)c4c(C)cccc34)C(=O)NC2=O)c1 [RO3301012-000]
potency estimated from few doses (CAMK2B; compound concentrations: 100 nM and 1000 nM (sheet 'Samples'), CATDS: 0.15582522082394101): 642 nM

COc1cc2ncn(-c3cc(OCc4sccc4Cl)c(C(N)=O)s3)c2cc1OC [GSK448459A]
potency estimated from few doses (PLK1; [1]): 81.2 nM

NC(=O)c1sc(-n2cnc3ccc(C(F)(F)F)cc32)cc1OCc1ccccc1Br [GW853606X]
potency estimated from few doses (PLK1; compound concentrations: 100 nM and 1000 nM (sheet 'Samples'), CATDS: 0.32728933930944998): 1020 nM

COc1ccc(C2=NC(c3ccc(Cl)cc3F)C(C(=O)Nc3ccc4[nH]ncc4c3)=C(C)N2)cn1.O=C(O)C(F)(F)F (stereo not shown) [GSK534913A]
potency estimated from few doses (PKN1; [1]): 2050 nM

Fc1cccc(COc2ccc(Nc3ncncc3C#Cc3ccccc3)cc2Cl)c1 [GW651576X]
potency estimated from few doses (TTK; CATDS: 4.4346947520248398E-2): 2370 nM

Nc1c(C(=O)c2ccccc2)cnn1-c1ccc(F)cc1 [RO1151246-000]
potency estimated from few doses (AKT3; [1]): 1420 nM | potency estimated from few doses (TP53RK; [1]): 1850 nM

COc1ccc(-c2nn3ncccc3c2-c2ccnc(Nc3ccc4c(c3)OCCO4)n2)cc1 [GW827106X]
potency estimated from few doses (TTK; CATDS: 4.8165403785390797E-2): 1630 nM

O=C1NC(=O)C(c2cccc(Cl)c2)=C1Nc1ccc(O)c(Cl)c1 [SB-409514]
potency estimated from few doses (ACLY; CATDS: 0.38429140901440101): 1000 nM | potency estimated from few doses (SMC4; compound concentrations: 100 nM and 1000 nM (sheet 'Samples'), CATDS: 0.290936381936651): 1760 nM

Cc1[nH]nc2c1N=C(c1ccccc1Cl)c1cc([N+](=O)[O-])ccc1N2 [RO0274406-000]
potency estimated from few doses (NME2;NME2P1; compound concentrations: 100 nM and 1000 nM (sheet 'Samples'), CATDS: 6.5363052061215496E-2): 1680 nM

Fc1ccc(-c2ncn(C3CCNCC3)c2-c2ccnc(Oc3ccc4c(c3)OCO4)n2)cc1 [SB-250715]
potency estimated from few doses (AKT3; [1]): 2290 nM

Cl.Oc1ccc2ncnc(Nc3ccc(OCc4ccccc4)cc3)c2c1 [GI262866A]
potency estimated from few doses (CAMK2B; [1]): 391 nM

COc1ccc(Nc2nccc(N3CCC(NC(=O)Nc4cccc(OC)c4)C3)n2)cc1 (stereo not shown) [GSK1379742A]
potency estimated from few doses (ADK; compound concentrations: 100 nM and 1000 nM (sheet 'Samples'), CATDS: 0.15674492121070999): 1070 nM | potency estimated from few doses (TP53RK; compound concentrations: 100 nM and 1000 nM (sheet 'Samples'), CATDS: 0.10793216189185099): 2270 nM

Cn1cc(C2=C(c3cccc([N+](=O)[O-])c3)C(=O)NC2=O)c2ccccc21 [RO0317474-000]
potency estimated from few doses (CAMK2B; compound concentrations: 100 nM and 1000 nM (sheet 'Samples'), CATDS: 0.20512519327704001): 717 nM

COc1cc(N2CCN(C(C)C)CC2)ccc1Nc1nc(Nc2cccc(F)c2C(=O)O)c2cc[nH]c2n1 [GSK1819799A]
potency estimated from few doses (ACLY; CATDS: 4.2702759645578299E-2): 2000 nM | potency estimated from few doses (TTK; CATDS: 6.5910432506735395E-2): 662 nM

COc1ccc(C2=C(c3cn(C)c4ccccc34)C(=O)NC2=O)cc1OC [RO3206363-000]
potency estimated from few doses (PRKD1; compound concentrations: 100 nM and 1000 nM (sheet 'Samples'), CATDS: 5.5883212244700199E-2): 347 nM

Cc1ccc(NC(=O)Nc2ccccc2)cc1-c1ccc(C(=O)Nc2ccncc2)cc1 [GSK1398471A]
potency estimated from few doses (PRKD1; compound concentrations: 100 nM and 1000 nM (sheet 'Samples'), CATDS: 0.105821439316495): 1680 nM

COc1cc(F)c(F)c(F)c1C(=O)c1cnc(NC2CCN(S(C)(=O)=O)CC2)nc1N [RO4600703-000]
potency estimated from few doses (CDK9): 349 nM
